In PubChem BioAssay (NCI):
About 79,000 compounds went through this panel and 15% of them were active in at least one assay; those are over-represented in the sample as a whole. The source made the active and inactive calls. Cut-off read from the data, not from the text of the source: active = growth inhibition above about 70%; inactive = the rest.

Tests used:
[1] = NCI Yeast Anticancer Drug Screen. Data for the rad52 strain (AID 147);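 note: 0% = growth of vehicle-treated control cultures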; details: S. cerevisiae rad52 mutant growth inhibition, stronger effect = higher value
How it was run: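 Yeast strain carrying a DNA damage repair alteration was exposed to test compounds. Growth inhibition was measured relative to vehicle-treated controls.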

[2] = NCI Yeast Anticancer Drug Screen. Data for the wt1 strain (AID 149);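 note: 0% = growth of vehicle-treated wt1 cultures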; details: S. cerevisiae wt1 strain (SPY 50644) growth inhibition, stronger effect = higher value
How it was run: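 wt1 strain grown with compound or vehicle; inhibition taken from the growth difference.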

[3] = NCI Yeast Anticancer Drug Screen. Data for the rad50EPP+ strain (AID 151);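 note: 0% = growth of vehicle-treated control cultures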; details: S. cerevisiae rad50 mutant strain, stronger effect = higher value
How it was run: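 Yeast strain carrying rad50 alteration (rad50EPP+) exposed to compounds; growth inhibition measured relative to vehicle-treated controls.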

[4] = NCI Yeast Anticancer Drug Screen. Data for the mgt1 strain (AID 153); details: S. cerevisiae mgt1 mutant growth inhibition, stronger effect = higher value
How it was run: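 Yeast mgt1 strain (DNA repair/cell-cycle alteration panel) exposed to compounds; growth inhibition measured relative to vehicle-treated controls.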

[5] = NCI Yeast Anticancer Drug Screen. Data for the rad50 strain (AID 155);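 note: 0% = growth of vehicle-only cultures of the same strain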; details: S. cerevisiae rad50 strain growth inhibition, stronger effect = higher value
How it was run: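 DNA repair mutant yeast, compound exposure, growth read-out; inhibition is taken relative to vehicle.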

[6] = NCI Yeast Anticancer Drug Screen. Data for the mec2-1 strain (AID 157); details: S. cerevisiae mec2-1 strain, stronger effect = higher value
How it was run: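 mec2-1 yeast strain, carrying an alteration in DNA damage repair or cell cycle control, was exposed to compounds; growth inhibition was measured relative to vehicle-treated controls.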

[7] = NCI Yeast Anticancer Drug Screen. Data for the rad14 strain (AID 159);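 note: 0% = growth of vehicle-treated control cultures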; details: S. cerevisiae rad14 strain growth inhibition, stronger effect = higher value
How it was run: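 DNA repair-defective yeast, compound-exposed; % growth inhibition derived by comparison with vehicle-treated controls.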

[8] = NCI Yeast Anticancer Drug Screen. Data for the sgs1 mgt1 strain (AID 161);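 note: 0% = growth of cultures given vehicle only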; details: S. cerevisiae sgs1 mgt1 strain, stronger effect = higher value
How it was run: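 Percent growth inhibition was derived by comparing compound-exposed mutant yeast with vehicle-exposed cultures. The strain carries alterations in DNA damage repair.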

[9] = NCI Yeast Anticancer Drug Screen. Data for the CLN2oe strain (AID 163);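 note: 0% = growth of vehicle-only control cultures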; details: S. cerevisiae CLN2oe strain, stronger effect = higher value
How it was run: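 Yeast cells carrying a defined cell-cycle control alteration were exposed to test compounds. Growth inhibition was scored against vehicle-treated control cultures.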

[10] = NCI Yeast Anticancer Drug Screen. Data for the cln2 rad14 strain (AID 165);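 note: 0% = growth equal to vehicle treated cultures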; details: S. cerevisiae cln2 rad14 strain, stronger effect = higher value
How it was run: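 Yeast carrying cln2 and rad14 alterations (cell cycle control and DNA damage repair) were exposed to compounds. Growth inhibition was measured against vehicle-treated controls.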

[11] = NCI Yeast Anticancer Drug Screen. Data for the bub3 strain (AID 167); details: S. cerevisiae bub3 mutant strain, stronger effect = higher value
How it was run: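 In this screen, a yeast mutant lacking normal mitotic checkpoint function is challenged with compound. Relative growth versus vehicle gives the inhibition value.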

[12] = NCI Yeast Anticancer Drug Screen. Data for the wt2 strain (AID 169);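 note: 0% = growth of vehicle-treated yeast cultures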; details: S. cerevisiae wt2 strain growth inhibition, stronger effect = higher value
How it was run: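 Yeast cells were exposed to test compounds, and growth inhibition was measured relative to vehicle-treated controls.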

[13] = NCI Yeast Anticancer Drug Screen. Data for the mlh1 strain (AID 171);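 note: 0% = growth of vehicle-treated control cultures of the same strain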; details: S. cerevisiae mlh1 strain growth inhibition, stronger effect = higher value
How it was run: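 Yeast carrying a defined genetic alteration in DNA damage repair or cell cycle control were exposed to test compounds. Growth inhibition was measured relative to vehicle-treated controls.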

[14] = NCI Yeast Anticancer Drug Screen. Data for the sgs1 strain (AID 173);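 note: 0% = growth of vehicle-only control cultures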; details: S. cerevisiae sgs1 mutant, stronger effect = higher value
How it was run: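 Yeast mutant strains carrying defined defects in DNA damage repair or cell cycle control were exposed to test compounds. Growth inhibition was scored against vehicle-treated controls.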

[15] = NCI Yeast Anticancer Drug Screen. Data for the mlh1 rad18 strain (AID 175); details: S. cerevisiae mlh1 rad18 strain growth inhibition, stronger effect = higher value
How it was run: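 Growth inhibition of the yeast strain was measured after compound exposure and expressed relative to vehicle-treated controls. The strain carries defined defects in DNA damage repair.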

[16] = NCI Yeast Anticancer Drug Screen. Data for the rad18 strain (AID 177); details: S. cerevisiae rad18 mutant growth inhibition, stronger effect = higher value
How it was run: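 Yeast carrying a defined DNA damage repair alteration were exposed to compounds. Growth inhibition was expressed relative to vehicle-treated controls.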

[17] = at 5.0 µM (retest, dose inferred, filed as 0.5)
[18] = at 50.0 µM (retest, dose inferred, filed as 5.0)

Measured: growth inhibition

C1=CCN([B-](c2ccccc2)[C+]2CCCCC2)C=C1
inactive: [1]; at 1.2 µM -3% | [1]; at 3.7 µM -4% | [1]; at 11.0 µM 1% | [1]; at 33.0 µM 58% | [2]; at 1.2 µM -1% | [2]; at 3.7 µM -2% | [2]; at 11.0 µM 1% | [2]; at 33.0 µM 64% | [3]; at 1.2 µM -3% | [3]; at 3.7 µM -4% | [3]; at 11.0 µM -3% | [3]; at 33.0 µM 2% | [3]; at 100.0 µM 22% | [4]; at 1.2 µM -2% | [4]; at 3.7 µM -1% | [4]; at 11.0 µM 0% | [4]; at 33.0 µM 44% | [5]; at 1.2 µM -3% | [5]; at 3.7 µM -49% | [5]; [17] -2% | [5]; at 11.0 µM 16% | [6]; at 1.2 µM -1% | [6]; at 3.7 µM -2% | [6]; [17] -4% | [6]; at 11.0 µM 4% | [7]; at 1.2 µM -1% | [7]; at 3.7 µM -2% | [7]; at 11.0 µM 1% | [7]; at 33.0 µM 28% | [8]; [17] -5% | [9]; at 1.2 µM -6% | [9]; at 3.7 µM -6% | [9]; at 11.0 µM 1% | [9]; at 33.0 µM 32% | [10]; [17] -1% | [10]; [18] 18% | [10]; at 50.0 µM 2.1% | [11]; at 1.2 µM 2% | [11]; at 3.7 µM -1% | [11]; [17] 1% | [11]; at 11.0 µM 4% | [11]; [18] 15% | [11]; at 50.0 µM -11.4% | [12]; at 1.2 µM -1% | [12]; at 3.7 µM 7% | [12]; at 11.0 µM 3% | [13]; at 1.2 µM -1% | [13]; at 3.7 µM -2% | [13]; at 11.0 µM -1% | [14]; at 1.2 µM -2% | [14]; at 3.7 µM -2% | [14]; at 11.0 µM 6% | [15]; [17] 0% | [16]; at 1.2 µM 0% | [16]; at 3.7 µM 0% | [16]; at 11.0 µM 2%
active: [1]; at 100.0 µM 98% | [2]; at 100.0 µM 98% | [4]; at 100.0 µM 99% | [5]; at 33.0 µM 70% | [5]; [18] 86% | [5]; at 50.0 µM 98.9% | [5]; at 100.0 µM 99% | [6]; at 33.0 µM 76% | [6]; [18] 96% | [6]; at 50.0 µM 98.7% | [6]; at 100.0 µM 99% | [7]; at 100.0 µM 99% | [8]; [18] 92% | [8]; at 50.0 µM 99.2% | [9]; at 100.0 µM 95% | [11]; at 33.0 µM 80% | [11]; at 100.0 µM 97% | [12]; at 33.0 µM 94% | [12]; at 100.0 µM 98% | [13]; at 33.0 µM 75% | [13]; at 100.0 µM 99% | [14]; at 33.0 µM 92% | [14]; at 100.0 µM 99% | [15]; [18] 96% | [15]; at 50.0 µM 96.5% | [16]; at 33.0 µM 75% | [16]; at 100.0 µM 98%

OB(O)c1ccccc1C#Cc1ccccc1
active: [5]; at 50.0 µM 96.3% | [8]; at 50.0 µM 76.8% | [11]; at 50.0 µM 76.8% | [15]; at 50.0 µM 75.8%
inactive: [1]; at 1.2 µM 3% | [1]; at 3.7 µM 4% | [1]; at 11.0 µM 8% | [1]; at 33.0 µM 21% | [1]; at 100.0 µM 27% | [2]; at 1.2 µM -2% | [2]; at 3.7 µM -2% | [2]; at 11.0 µM 2% | [2]; at 33.0 µM 8% | [2]; at 100.0 µM 15% | [3]; at 1.2 µM -1% | [3]; at 3.7 µM 3% | [3]; at 11.0 µM 12% | [3]; at 33.0 µM 33% | [3]; at 100.0 µM 34% | [4]; at 1.2 µM 1% | [4]; at 3.7 µM 3% | [4]; at 11.0 µM 8% | [4]; at 33.0 µM 14% | [4]; at 100.0 µM 18% | [5]; at 1.2 µM 5% | [5]; at 3.7 µM 13% | [5]; [17] -14% | [5]; at 11.0 µM 20% | [5]; at 33.0 µM 29% | [5]; [18] 21% | [5]; at 100.0 µM 43% | [6]; at 1.2 µM -1% | [6]; at 3.7 µM 6% | [6]; [17] -5% | [6]; at 11.0 µM 12% | [6]; at 33.0 µM 21% | [6]; [18] 1% | [6]; at 50.0 µM 64.5% | [6]; at 100.0 µM 28% | [7]; at 1.2 µM 2% | [7]; at 3.7 µM 2% | [7]; at 11.0 µM 12% | [7]; at 33.0 µM 27% | [7]; at 100.0 µM 37% | [8]; [17] -16% | [8]; [18] 22% | [9]; at 1.2 µM 7% | [9]; at 3.7 µM 9% | [9]; at 11.0 µM 23% | [9]; at 33.0 µM 43% | [9]; at 100.0 µM 40% | [10]; [17] -12% | [10]; [18] 13% | [10]; at 50.0 µM 55.8% | [11]; at 1.2 µM 8% | [11]; at 3.7 µM 2% | [11]; [17] -20% | [11]; at 11.0 µM 21% | [11]; at 33.0 µM 34% | [11]; [18] 43% | [11]; at 100.0 µM 46% | [12]; at 1.2 µM -2% | [12]; at 3.7 µM -1% | [12]; at 11.0 µM 7% | [12]; at 33.0 µM 23% | [12]; at 100.0 µM 24% | [13]; at 1.2 µM -2% | [13]; at 3.7 µM 6% | [13]; at 11.0 µM 4% | [13]; at 33.0 µM 14% | [13]; at 100.0 µM 14% | [14]; at 1.2 µM -1% | [14]; at 3.7 µM -1% | [14]; at 11.0 µM 8% | [14]; at 33.0 µM 19% | [14]; at 100.0 µM 31% | [15]; [17] 13% | [15]; [18] 68% | [16]; at 1.2 µM 1% | [16]; at 3.7 µM 2% | [16]; at 11.0 µM 13% | [16]; at 33.0 µM 41% | [16]; at 100.0 µM 54%
